The text below walks through data of PubChem BioAssay (NCATS).

The target of test [1] is Vitamin D3 receptor (Homo sapiens) (UniProt P11473). Briefly: qHTS assay for small molecule antagonists of vitamin D receptor signaling (AID 588541; calls by dose curve;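 note: receptor activated by calcitriol during compound treatment; series mostly up to about 77 µM; % is set by controls: 0 for no effect and ±100 for the full control effect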). In short, it runs like this:
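VDR-UAS-bla HEK293T cells in 2% charcoal-stripped FBS were stimulated with 1-alpha,25-dihydroxyvitamin D3 (3 nM final) plus compound for 16 h at 37 C. The beta-lactamase CCF4 readout was normalized to 50 nM agonist and DMSO, and Hill fits gave IC50.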

A short description of test [2]: qHTS assay for small molecule agonists of retinoid X receptor alpha signaling (AID 588544; calls by dose curve). Conditions: HEK293T RXRa-UAS-bla, beta-lactamase reporter, 18 h; 530 nm emission.
The target in test [3] is Retinoic acid receptor RXR-alpha (Homo sapiens) (UniProt P19793). Described as above.
Test [4] can be described thus: qHTS assay for small molecule antagonists of retinoid X receptor alpha signaling (AID 588546; active = well fitted inhibition curve with a large enough effect in the signal ratio, with a control signal flat, not every such curve was filed as active; the % refers to the signal ratio;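 note: cells stimulated with 9-cis-retinoic acid as agonist; % is set by controls: 0 for no effect and ±100 for the full control effect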). Conditions: HEK293T RXRa-UAS-bla, beta-lactamase ratio, antagonist mode; measured here: W530 green channel, cytotoxicity proxy. In short, it runs like this: (§1)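 Beta-lactamase reporter inhibition, read as CCF4 fluorescence ratio (ex 405, em 460/530 nm) after 2 h at RT. HEK293T UAS-bla cells, 2500/well, were stimulated with 9-cis-RA at 500 or 100 nM final alongside test compound for 18 h at 37 C.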

Test [5] deals with Retinoic acid receptor RXR-alpha (Homo sapiens) (UniProt P19793). The description is as above. Conditions: HEK293T RXRa-UAS-bla, beta-lactamase ratio, antagonist mode. In short, it runs like this:
as §1

Test [6] addresses Luciferin 4-monooxygenase (Photinus pyralis) (UniProt P08659). Nature of the test: Biochemical firefly luciferase enzyme assay for NPC (AID 624030).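 Note: purified P. pyralis luciferase at 10 nM with luciferin and ATP substrate; series mostly up to about 59 µM; 0% = DMSO and -100% = full luciferase inhibition by PTC124 control; nearly all actives have a fitted effect of over 70% in size.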 The procedure, abridged: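 Purified P. pyralis luciferase at 10 nM in 50 mM Tris Acetate (final), luminescence read within 5 minutes of enzyme addition to compounds. Activity normalised to PTC124 versus DMSO; concentration-response curves classed by r2, magnitude and activity.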

A short description of test [7]: qHTS assay for small molecule antagonists of peroxisome proliferator-activated receptor delta signaling (AID 588535; active = well fitted inhibition curve with a large enough effect in the signal ratio, with a control signal flat, not every such curve was filed as active; the % refers to the signal ratio;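 for max response: cells co-treated with a PPAR-delta agonist as stimulator during compound exposure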). Conditions: HEK293T PPARd-UAS-bla, beta-lactamase FRET ratio, 18 h; 460 nm channel. In short, it runs like this: (§2)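 Cells were seeded at 4000 per well in assay medium containing 2% charcoal/dextran FBS and held 5 hrs at 37 C. Compounds were then added for 18 hrs. CCF4 substrate was applied for 2 hrs at room temperature before fluorescence reading.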

For test [8], the target named is Peroxisome proliferator-activated receptor delta (Homo sapiens) (UniProt Q03181). The test is described as above. The procedure, abridged:
as §2

For test [9], the target named is Peroxisome proliferator-activated receptor gamma (Homo sapiens) (UniProt P37231). Briefly: qHTS assay for small molecule agonists of peroxisome proliferator-activated receptor gamma signaling (AID 588536; active = well fitted curve in the direction sought with a large enough effect in the signal ratio, with a control signal flat, not every such curve was filed as active; the % refers to the signal ratio;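 note: 0% = DMSO basal wells and 100% = rosiglitazone at 2 µM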). The procedure, abridged:
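GeneBLAzer PPAR-gamma-UAS-bla HEK293 cells in 1% charcoal/dextran-treated FBS medium were treated 16 h at 37 C with compounds. Beta-lactamase activity was read by CCF4 ratio (460/530 nm). Response was normalized to 2 uM rosiglitazone (100%) and DMSO, then Hill-fitted for EC50 and efficacy.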

Test [10] shares this target. Briefly: qHTS assay for small molecule antagonists of peroxisome proliferator-activated receptor gamma signaling (AID 588537; active = well fitted inhibition curve with a large enough effect in the signal ratio, with a control signal flat, not every such curve was filed as active; the % refers to the signal ratio;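 note: reporter cells co-stimulated with 50 nM rosiglitazone agonist during compound treatment; % of control where 0% means no effect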). The procedure, abridged: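 Step one: plate 3000 HEK293 UAS-bla cells per well in medium with 1% stripped serum and hold 6-6.5 h at 37 C. Step two: add compound and 50 nM agonist for 16 h. Step three: CCF4 loading, fluorescence read.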
For test [11], the target named is Voltage-gated inwardly rectifying potassium channel KCNH2 (Homo sapiens) (UniProt Q12809). Nature of the test: qHTS Assay for Small Molecule Inhibitors of the Human hERG Channel Activity (AID 588834).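 Note: lower thallium flux fluorescence means stronger hERG block; nearly all actives have a fitted effect of over 50% in size.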 Note: potency is the fitted concentration of half-maximal effect. The procedure, abridged: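 Blockade is seen as reduced FluxOR thallium-flux fluorescence in U2OS cells expressing hERG from a BacMam construct, in Opti-MEM with 2% FCS. Concentration-response data fitted to the Hill equation for AC50.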

The target of test [12] is Glutaminase kidney isoform, mitochondrial (Homo sapiens) (UniProt O94925). Briefly: qHTS for Inhibitors of Glutaminase (GLS): LOPAC Validation (AID 624146).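 Note: glutamate product detected by oxidase and peroxidase coupled Amplex red fluorescence gain; series mostly up to about 46 µM; % is set by controls: 0 for no effect and ±100 for the full control effect; nearly all actives have a fitted effect of over 60% in size.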 The procedure, abridged: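 hKGA in 45 mM KH2PO4 pH 8.2, 0.02% Tween-20 with pin-transferred compounds; 1 mM L-glutamine (stock) plus glutamate oxidase/HRP/Amplex Red coupling added. Fluorescence read initially and after 30 min at RT.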

Test [13] is described as follows: qHTS of Trypanosoma Brucei Inhibitors: LOPAC Validation (AID 624147). Note: 0% is about no effect. In short, it runs like this: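 Readout: single end-point luminescence (Kinase-Glo Plus, 10 min). Reaction conditions were TbPYK/substrate plus 130 uM ADP, 45 min at RT, pH 7.2 TEA buffer. No-enzyme wells served as controls, and data were normalized before concentration-response fitting.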
In test [14] the target is Glucagon-like peptide 1 receptor (Homo sapiens) (UniProt P43220). Briefly: qHTS of GLP-1 Receptor Agonists: LOPAC Validation (AID 624148).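 Note: 0% is about no effect; higher luminescence signal means agonism.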 The procedure, abridged:
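HEK293 cells stably co-expressing GLP-1R and a cAMP-responsive luciferase reporter, plated 12 hours before compound, then incubated 4-6 hr at 37 deg C. Luminescence read 12 min after detection reagent.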

Test [15] is described as follows: qHTS of Nrf2 Activators: LOPAC Validation (AID 624149). Note: 0% is about no effect. In short, it runs like this:
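ARE reporter activation measured in AREc32 firefly luciferase cells after 24 hr compound exposure; Steady-Glo luminescence.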

The nature of test [16]: HTS Assay for Allosteric Antagonists of the Human D2 Dopamine Receptor: Hit Validation in HTRF (AID 624455).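 Note: stable D1 dopamine receptor cell line scored for blocking the D1 response; % is set by controls: 0 for no effect and ±100 for the full control effect.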 In short, it runs like this:
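Signal from an HTRF read-out in D1-expressing stable cells gave hit activity as inhibition of the D1 response.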

Test [17] in a line: S16 Schwann cell viability assay (CellTiter-Glo assay) (AID 624031). Note: nearly all actives have a fitted effect of over 70% in size. Note: potency is the fitted concentration of half-maximal effect. The procedure, abridged:
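Parental S16 cells, 24 h compound, 37 °C. ATP-luminescence viability; DMSO = 0% activity, empty wells as reference; curves classified by fit quality and efficacy.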

A short description of test [18]: S16 Schwann cell PMP22 intronic element beta-lactamase assay (AID 624044; calls by dose curve; note: nearly all actives have a fitted effect of over 15% in size; note: potency is the fitted concentration of half-maximal effect). In short, it runs like this:
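Rat S16 Schwann cells with beta-Lac driven by a PMP22 intronic element, compound-treated 24 h at 37 °C. LiveBLAzer FRET B/G read: 460 nm normalized to potassium clavulanate vs DMSO; 535 nm FRET as viability; concentration-effect curves classified.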

Test [19] is described as follows: S16 Schwann cell PMP22 intronic element firefly luciferase assay (AID 624032). Note: nearly all actives have a fitted effect of over 30% in size. Note: potency is the fitted concentration of half-maximal effect. In short, it runs like this: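 Rat S16 Schwann cells stably carrying firefly luciferase driven by a PMP22 intronic element, in 10% FBS, treated 24 h at 37 C. ONE-Glo luminescence normalized to PTC124 control and DMSO (0%); curves classed by r2, magnitude and activity.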

Where “and” joins values, the source holds several entries; their conditions need not be identical. Identical values can stand only once. Results filed as inconclusive are left out. Calls of active or inactive are those of the source. Unless noted, calls come from the whole dose curve; as a rule, active = well fitted curve in the direction sought with a large enough effect; inconclusive = small, poorly fitted or top-dose-only effect, or another doubt; inactive = no such curve, though single readings can be large; an effect the other way counts as inactive or inconclusive.

Chain of Peroxisome proliferator-activated receptor delta (Homo sapiens) (Q03181 whole entry, looked up): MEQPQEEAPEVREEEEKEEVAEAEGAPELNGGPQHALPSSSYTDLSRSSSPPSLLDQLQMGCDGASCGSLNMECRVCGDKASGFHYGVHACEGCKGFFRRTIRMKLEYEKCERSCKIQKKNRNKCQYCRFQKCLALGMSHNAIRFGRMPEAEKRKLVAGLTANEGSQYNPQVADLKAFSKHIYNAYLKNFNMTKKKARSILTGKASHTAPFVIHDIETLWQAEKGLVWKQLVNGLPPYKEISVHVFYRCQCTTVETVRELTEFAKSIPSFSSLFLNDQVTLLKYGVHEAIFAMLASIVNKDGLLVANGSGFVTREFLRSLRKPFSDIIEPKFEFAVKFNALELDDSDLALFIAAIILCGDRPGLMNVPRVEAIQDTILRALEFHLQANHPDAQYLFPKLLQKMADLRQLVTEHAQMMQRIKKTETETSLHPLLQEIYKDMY
Chain of Voltage-gated inwardly rectifying potassium channel KCNH2 (Homo sapiens) (Q12809 whole entry, looked up): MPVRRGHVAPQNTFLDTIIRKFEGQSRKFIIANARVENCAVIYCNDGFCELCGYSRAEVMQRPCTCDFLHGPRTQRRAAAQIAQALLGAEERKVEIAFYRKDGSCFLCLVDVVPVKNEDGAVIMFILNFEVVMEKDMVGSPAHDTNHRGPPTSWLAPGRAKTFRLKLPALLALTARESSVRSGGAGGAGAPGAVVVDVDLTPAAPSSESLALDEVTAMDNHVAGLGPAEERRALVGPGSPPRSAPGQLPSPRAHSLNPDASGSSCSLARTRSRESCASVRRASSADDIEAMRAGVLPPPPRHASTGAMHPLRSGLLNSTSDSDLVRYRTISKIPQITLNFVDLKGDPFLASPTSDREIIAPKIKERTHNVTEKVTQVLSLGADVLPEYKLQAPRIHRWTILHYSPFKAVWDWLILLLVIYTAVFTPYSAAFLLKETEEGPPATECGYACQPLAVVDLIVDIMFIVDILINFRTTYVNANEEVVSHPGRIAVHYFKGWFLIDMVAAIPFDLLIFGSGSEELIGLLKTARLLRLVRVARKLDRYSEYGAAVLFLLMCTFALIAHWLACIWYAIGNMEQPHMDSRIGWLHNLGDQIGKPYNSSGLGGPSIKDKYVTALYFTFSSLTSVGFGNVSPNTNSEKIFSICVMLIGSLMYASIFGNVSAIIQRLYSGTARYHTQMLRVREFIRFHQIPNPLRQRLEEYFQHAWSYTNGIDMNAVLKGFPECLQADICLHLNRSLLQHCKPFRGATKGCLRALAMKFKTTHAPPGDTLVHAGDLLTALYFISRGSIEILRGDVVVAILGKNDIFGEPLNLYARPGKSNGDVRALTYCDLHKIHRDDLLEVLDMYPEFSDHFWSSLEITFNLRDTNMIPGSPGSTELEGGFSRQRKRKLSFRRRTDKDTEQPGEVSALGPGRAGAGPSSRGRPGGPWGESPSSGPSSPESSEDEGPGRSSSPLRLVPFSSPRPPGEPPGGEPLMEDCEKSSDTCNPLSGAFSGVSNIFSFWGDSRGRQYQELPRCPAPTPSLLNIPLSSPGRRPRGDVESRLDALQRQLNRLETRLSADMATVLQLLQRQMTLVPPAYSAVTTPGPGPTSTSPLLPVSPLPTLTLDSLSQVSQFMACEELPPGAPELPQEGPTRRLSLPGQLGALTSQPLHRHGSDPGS
Chain of Retinoic acid receptor RXR-alpha (Homo sapiens) (P19793 whole entry, looked up): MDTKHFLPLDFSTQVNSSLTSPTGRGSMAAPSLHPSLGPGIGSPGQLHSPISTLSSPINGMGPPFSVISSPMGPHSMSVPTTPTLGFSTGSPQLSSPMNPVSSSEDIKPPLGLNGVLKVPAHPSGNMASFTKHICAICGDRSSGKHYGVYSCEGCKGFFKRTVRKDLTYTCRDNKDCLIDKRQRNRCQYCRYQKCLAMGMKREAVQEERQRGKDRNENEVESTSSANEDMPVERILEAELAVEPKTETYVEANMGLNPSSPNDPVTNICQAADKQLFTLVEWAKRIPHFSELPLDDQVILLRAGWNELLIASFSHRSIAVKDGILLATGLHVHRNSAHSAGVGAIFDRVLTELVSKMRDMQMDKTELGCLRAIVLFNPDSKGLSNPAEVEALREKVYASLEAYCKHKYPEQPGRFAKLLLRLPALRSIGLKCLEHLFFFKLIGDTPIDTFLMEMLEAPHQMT
Chain of Vitamin D3 receptor (Homo sapiens) (P11473 whole entry, looked up): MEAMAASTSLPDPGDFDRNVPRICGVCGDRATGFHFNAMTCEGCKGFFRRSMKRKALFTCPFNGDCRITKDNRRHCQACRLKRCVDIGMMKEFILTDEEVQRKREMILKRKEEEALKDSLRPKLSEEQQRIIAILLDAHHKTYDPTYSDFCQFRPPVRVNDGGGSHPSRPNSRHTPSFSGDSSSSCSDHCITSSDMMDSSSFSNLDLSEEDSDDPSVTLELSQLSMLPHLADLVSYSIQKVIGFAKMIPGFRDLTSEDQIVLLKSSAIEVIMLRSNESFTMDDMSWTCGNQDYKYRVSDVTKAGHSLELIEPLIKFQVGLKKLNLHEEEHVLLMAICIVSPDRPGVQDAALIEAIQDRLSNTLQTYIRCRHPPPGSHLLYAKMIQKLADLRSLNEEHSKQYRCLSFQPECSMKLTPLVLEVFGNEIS
Chain of Peroxisome proliferator-activated receptor gamma (Homo sapiens) (P37231 whole entry, looked up): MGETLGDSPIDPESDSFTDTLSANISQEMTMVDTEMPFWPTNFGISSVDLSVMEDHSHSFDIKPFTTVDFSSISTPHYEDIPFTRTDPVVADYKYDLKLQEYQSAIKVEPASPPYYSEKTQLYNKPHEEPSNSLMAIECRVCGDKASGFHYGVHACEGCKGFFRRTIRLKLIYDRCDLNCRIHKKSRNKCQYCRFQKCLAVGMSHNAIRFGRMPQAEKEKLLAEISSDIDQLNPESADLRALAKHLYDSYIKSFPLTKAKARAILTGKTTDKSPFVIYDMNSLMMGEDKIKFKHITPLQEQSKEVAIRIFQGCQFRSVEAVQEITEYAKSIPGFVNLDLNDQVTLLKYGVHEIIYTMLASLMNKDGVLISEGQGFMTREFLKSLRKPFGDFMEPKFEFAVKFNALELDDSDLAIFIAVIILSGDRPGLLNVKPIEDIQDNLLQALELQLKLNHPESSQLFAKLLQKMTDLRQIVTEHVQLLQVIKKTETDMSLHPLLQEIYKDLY
Chain of Luciferin 4-monooxygenase (Photinus pyralis) (P08659 whole entry, looked up): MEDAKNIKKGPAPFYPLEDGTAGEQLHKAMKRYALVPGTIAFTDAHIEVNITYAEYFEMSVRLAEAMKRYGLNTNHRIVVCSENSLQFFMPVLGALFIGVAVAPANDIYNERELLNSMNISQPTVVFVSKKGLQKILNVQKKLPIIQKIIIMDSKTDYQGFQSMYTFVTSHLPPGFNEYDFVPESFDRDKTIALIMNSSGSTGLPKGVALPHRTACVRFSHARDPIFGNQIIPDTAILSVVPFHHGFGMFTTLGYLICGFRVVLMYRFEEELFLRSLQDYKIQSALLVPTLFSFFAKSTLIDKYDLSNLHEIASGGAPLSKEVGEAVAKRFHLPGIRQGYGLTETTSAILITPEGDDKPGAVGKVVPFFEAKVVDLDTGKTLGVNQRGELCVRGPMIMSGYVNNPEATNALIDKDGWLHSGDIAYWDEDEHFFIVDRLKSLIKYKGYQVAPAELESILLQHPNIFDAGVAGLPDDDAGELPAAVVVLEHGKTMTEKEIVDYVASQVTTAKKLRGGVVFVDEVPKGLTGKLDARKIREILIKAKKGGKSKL
Chain of Glutaminase kidney isoform, mitochondrial (Homo sapiens) (O94925 whole entry, looked up, canonical isoform): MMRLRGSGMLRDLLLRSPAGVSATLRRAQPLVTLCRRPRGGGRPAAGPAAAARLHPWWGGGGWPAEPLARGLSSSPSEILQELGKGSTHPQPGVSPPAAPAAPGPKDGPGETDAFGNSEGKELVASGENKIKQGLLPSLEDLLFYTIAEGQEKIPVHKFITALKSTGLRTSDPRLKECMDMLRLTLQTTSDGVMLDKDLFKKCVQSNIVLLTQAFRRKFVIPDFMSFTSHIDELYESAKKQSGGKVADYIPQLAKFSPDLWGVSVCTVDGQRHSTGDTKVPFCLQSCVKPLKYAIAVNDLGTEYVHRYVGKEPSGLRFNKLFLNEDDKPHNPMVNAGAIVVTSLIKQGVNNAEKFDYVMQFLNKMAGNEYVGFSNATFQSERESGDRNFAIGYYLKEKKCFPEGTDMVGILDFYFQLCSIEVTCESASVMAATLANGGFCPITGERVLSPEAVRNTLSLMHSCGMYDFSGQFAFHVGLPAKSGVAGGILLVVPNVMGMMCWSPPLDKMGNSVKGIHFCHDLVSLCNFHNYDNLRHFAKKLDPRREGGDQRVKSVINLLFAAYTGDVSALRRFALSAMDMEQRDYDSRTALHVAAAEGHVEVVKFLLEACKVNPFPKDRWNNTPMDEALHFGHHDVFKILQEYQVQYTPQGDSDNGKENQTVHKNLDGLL
Chain of Glucagon-like peptide 1 receptor (Homo sapiens) (P43220 whole entry, looked up): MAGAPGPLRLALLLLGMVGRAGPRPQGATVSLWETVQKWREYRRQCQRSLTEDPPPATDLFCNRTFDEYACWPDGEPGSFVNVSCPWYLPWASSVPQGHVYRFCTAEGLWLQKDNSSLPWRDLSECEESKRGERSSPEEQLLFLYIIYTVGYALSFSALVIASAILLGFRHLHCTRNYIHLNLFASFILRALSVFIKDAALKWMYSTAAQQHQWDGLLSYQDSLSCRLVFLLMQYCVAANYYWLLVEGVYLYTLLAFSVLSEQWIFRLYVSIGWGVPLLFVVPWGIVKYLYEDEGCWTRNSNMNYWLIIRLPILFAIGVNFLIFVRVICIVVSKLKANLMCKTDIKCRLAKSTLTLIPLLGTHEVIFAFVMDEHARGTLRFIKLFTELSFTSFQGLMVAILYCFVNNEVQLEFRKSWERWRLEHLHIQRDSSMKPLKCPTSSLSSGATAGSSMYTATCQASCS

In the case of `Brc1ccccc1-c1ccccc1`, in test [1], the compound was classed as inactive. Besides, the max response in test [2] was 10.3%; in [4], 1.21%; in test [5], -2.01% (inactive). For the same compound, the Potency entry in [3] and in [6] was “inactive” throughout.
Consider `COc1cc(C=O)ccc1O`, for which the max response is -8.31% and -9.26% in [7]; -4.86% in test [2]; -4.04% and -15.4% in test [4]; 30% (inactive) and 5.74% (inactive) in test [5]. For the same compound, the compound was called inactive in [8], in test [9], in test [10] and in test [1]. In addition, the Potency result in [3], in [11] and in [6] was “inactive” each time.
With `CC(=O)OC/C=C(C)/C=C/C=C(C)/C=C/C1=C(C)CCCC1(C)C`, the max response was 34.7% in test [7], 10.5% in [4] and 0.429% (inactive) in test [5]. The compound was called inactive in [8], in test [9] and in test [1]. Moreover, the Potency result in [11] and in [6] was “inactive” throughout.
`C[N+](C)(C)CCO`: the Potency entry in [11], in test [6] and in test [12] was “inactive” throughout. The compound was called inactive in test [13], in [14], in [15] and in [16].
For the compound `C[C@]12CCC(=O)C=C1CC[C@@H]1[C@@H]2[C@@H](O)C[C@@]2(C)[C@H]1CC[C@]2(O)C(=O)COC(=O)CCC(=O)O`, the Potency result in test [11] and in test [6] was “inactive” in each case.
`CC(C)(c1ccc(O)cc1)c1ccc(O)cc1`: the max response in [7] was -24.6%; in test [4] it was -4.03% and -11.6%; in test [5] it was -28% (inactive) and 10.2% (inactive). The compound was classed as inactive in test [8].
Take `CC(C)(C)c1ccc(O)c(O)c1`: the max response in test [7] is -11.7% and -3.04%; in test [4] it was 3.05% and -10.4%; in test [5], -35.8% (inactive) and -24.1% (inactive). Further, the call in test [8], in test [9], in test [10] and in test [1] was inactive. Besides, the Potency entry in test [11] is “inactive”.
As for `CC(NCCC(c1ccccc1)c1ccccc1)c1ccccc1` (stereo unspecified), the Potency in test [11] is 2.24 µM (active); in test [17], 25.6 µM (active). Further, the Potency result in test [6] and in test [18] was “inactive” throughout.
On to `CCCCCCCCCCCCCCCC[N+](C)(C)Cc1ccccc1`, for which the Potency in test [11] was 22.4 µM (active); in test [17], 16.1 µM (active); in test [19], 14.4 µM (active). Besides, the Potency entry in test [6] and in test [18] was “inactive” each time.
In the case of `Nc1ccc(O)cc1`, the compound was called inactive in test [10]. In addition, the max response in test [2] was 21.6%; in test [4], -3.95%; in test [5] it was -4.53% (inactive). For the same compound, the Potency result in test [3] and in [11] was “inactive” each time.
Regarding `Nc1c2ccccc2nc2ccccc12`, the result in [9] was inactive. Besides, the Potency entry in test [11], in test [6], in test [17] and in test [19] was “inactive” throughout. Moreover, the Potency in test [18] is 22.4 µM (active).
Regarding `NC(N)=NCCCCN=C(N)N`, the Potency entry in test [11], in test [6] and in test [12] was “inactive” each time. The compound was called inactive in test [13], in test [14], in [15] and in test [16].
`O=C(c1ccccc1)c1ccccc1`: the max response is 3.99% and -25% in test [7]; -13.1% and -5.43% in test [2]; -0.815% and -2.27% in test [4]; 29.2% (inactive) and -10.9% (inactive) in test [5]. For the same compound, the result in [8] and in test [1] was inactive. Besides, the Potency result in [3] and in test [6] was “inactive” throughout.
As to `COC(=O)c1c(Cl)c(Cl)c(C(=O)OC)c(Cl)c1Cl`, the max response in [7] was -8.5%; in test [2] it was -4.07%; in [4] it was -11.5%; in test [5], 4.25% (inactive). The compound was classed as inactive in [8], in test [10] and in [1]. For the same compound, the Potency entry in test [3] and in test [6] was “inactive” each time.
